Measured values as given in PubChem BioAssay AID1159580 (chemical genetic matrix, 2015).
Screen size: about 5,500 compounds; about 2,000 (36%) were called active. Another 18% or so got no clear call; they are omitted. Cut-off read from the data, not from the text of the source: active = normalized growth mostly below about 0.91 (no sharp cut-off); inconclusive = no clear call, values can overlap the other calls; inactive = mostly above about 0.92. This is one part of the list.

Assay: chemical genetic growth profiling, strain panel (AID 1159580);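 note: tested at 20 µM; growth read once vehicle control cultures reached saturation at 30 °C; 1 = growth at the plate median or of vehicle wells; lower values mean less growth of the strain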
Details: S. cerevisiae deletion strains, growth OD

Measured: normalized growth

O=C(Nc1cccc(C(=O)Nc2ccc(S(=O)(=O)O)c3cc(S(=O)(=O)O)cc(S(=O)(=O)O)c23)c1)Nc1cccc(C(=O)Nc2ccc(S(=O)(=O)O)c3cc(S(=O)(=O)O)cc(S(=O)(=O)O)c23)c1
inactive: locus YAL040C, strain CLN3, hits give low values 1.05 | locus YCL061C, strain MRC1 (second series), hits give low values 0.981 | locus YDR150W, strain NUM1, hits give low values 0.976 | locus YDR363W, strain ESC2, hits give low values 1.02 | locus YER002W, strain NOP16, hits give low values 0.968 | locus YMR263W, strain SAP30, hits give low values 0.973 | locus YNL153C, strain GIM3, hits give low values 0.977 | locus YNL175C, strain NOP13, hits give low values 0.978 | locus YNL197C, strain WHI3, hits give low values 0.968 | locus YNL224C, strain SQS1, hits give low values 0.981 | locus YOR083W, strain WHI5 (second series), hits give low values 0.97
